From PubChem
Rows were chosen to be rich in hits. Some 1.4% of all compounds tested hit in one or more screens of this group.
APOBEC3G inh – inhibitors of human APOBEC3G DNA deaminase | inhibition, % at 20 µM | 330,000 compounds, 0.28% hits | recombinant A3G, ssDNA deamination FAM/TAMRA fluorescence;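 active means inhibition of at least 40% at 20 µM, with no more than 30% in the related APOBEC3A deaminase screen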;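 further: plate controls were DMSO wells with A3G for no effect and wells lacking A3G enzyme for full effect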
Target sequence (Q9HC16 whole entry, looked up): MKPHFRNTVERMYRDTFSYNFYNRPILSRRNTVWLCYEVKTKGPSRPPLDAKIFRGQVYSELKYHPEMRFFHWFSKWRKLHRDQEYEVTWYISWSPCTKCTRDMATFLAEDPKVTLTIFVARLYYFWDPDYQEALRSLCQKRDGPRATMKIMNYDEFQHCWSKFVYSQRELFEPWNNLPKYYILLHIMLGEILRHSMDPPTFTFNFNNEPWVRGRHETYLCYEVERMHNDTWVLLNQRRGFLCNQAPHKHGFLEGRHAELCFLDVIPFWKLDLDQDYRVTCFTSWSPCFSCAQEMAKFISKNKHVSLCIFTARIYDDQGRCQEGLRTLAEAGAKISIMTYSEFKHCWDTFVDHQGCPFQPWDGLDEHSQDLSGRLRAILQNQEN
NPR1 activator – GC-A (human) enzyme activation | 370,000 compounds, 0.14% hits | HEK293 GC-A cells, cGMP TR-FRET, EC30 ANP; 0% at EC30 ANP, 100% saturating ANP | activation, % at 10 µM | P16066; in the data active means activation above about 40%
GC-B act – GC-B (human) receptor activation; HEK293-GC-B cells, CNP EC30, cGMP TR-FRET; 0% at EC30 CNP, 100% saturating CNP; activation, % at 10 µM; 370,000 compounds, 0.11% hits; AID 1920062;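 active means activation at 10 µM reaching about 35% in either raw or pattern-adjusted values, limit read from the data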
FAS-TE inh – inhibitors of human fatty acid synthase thioesterase domain. P49327. recombinant FAS-TE, OMFH fluorogenic substrate, fluorescence endpoint. inhibition, % at 15 µM. 360,000 compounds, 0.67% hits;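 active means compounds whose normalised, plate-corrected inhibition of enzyme fluorescence in the single-dose primary screen is 50% or more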;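 further: 0% = DMSO with enzyme and 100% = substrate without enzyme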
APOBEC3A inh – human APOBEC3A DNA deaminase inhibition. recombinant A3A, FAM/TAMRA ssDNA deamination fluorescence. inhibition, % at 20 µM. 330,000 compounds, 0.41% hits;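 active means at least 40% inhibition at 20 µM here, with at most 30% in a related deaminase screen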;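 further: plate controls were A3A with DMSO for no effect and wells lacking A3A enzyme for full effect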
The depositor's hits bear a star.

For COC(=O)C1=C(C)N(Cc2ccc(C(F)(F)F)cc2)C(=NCc2ccc(C(F)(F)F)cc2)NC1c1ccccc1C(F)(F)F (stereo not drawn) the results were NPR1 activator 1 and GC-B act -4.
CCn1c(=O)c(C(=O)CN2c3ccccc3CC2C)c(N)n(Cc2ccccc2)c1=O (stereo not drawn) was read as APOBEC3G inh 5, NPR1 activator 41*, GC-B act 9, FAS-TE inh 13 and APOBEC3A inh 2.
COc1ccc(CNC(=S)Nc2cc(OC)ccc2OC)cc1 was read as APOBEC3G inh -2, NPR1 activator 40*, GC-B act 3, FAS-TE inh 0 and APOBEC3A inh -3.
`O=c1oc(Cl)c(Cl)c2ccccc12` gave APOBEC3G inh -8, NPR1 activator 5, GC-B act 3, FAS-TE inh 92* and APOBEC3A inh -2.
Screening CCOC(=O)N1CCN(C(=O)CSCC(=O)Nc2nc(-c3ccc(Cl)s3)cs2)CC1 returned APOBEC3G inh -3, NPR1 activator 42*, GC-B act -7, FAS-TE inh 2 and APOBEC3A inh 2.
Screening CCOC(=O)[C@]12CCCCC/C=C\1N(Cc1ccc(OC)cc1)C(=O)[C@H]2CC(=O)NCC12CC3CC(CC(C3)C1)C2 returned NPR1 activator -6 and GC-B act -1.
Cc1cc(NS(=O)(=O)c2ccc(NC(=O)Cc3ccc(Cl)c(F)c3)cc2)no1 was read as NPR1 activator -1 and GC-B act 3.
Cc1ccc(S(=O)(=O)N2C[C@H]3[C@H]4C(=O)N(c5ccccc5)C(=O)[C@H]4CC(=O)[C@H]3[C@@H]2c2ccccc2)cc1 was read as NPR1 activator 4, GC-B act -1 and FAS-TE inh 5.
Screening O=C(NC(C(=O)N/N=C/c1cccc2ccccc12)c1n[nH]c(=O)c2ccccc12)c1ccccc1 (stereo not drawn) returned APOBEC3G inh -6, NPR1 activator -4, GC-B act -6, FAS-TE inh 23 and APOBEC3A inh 5.
`CCOC(=O)CC[C@@H]1CC[C@]2(CCCN(C(=O)C3CCCC3)C2)O1` gave NPR1 activator 3 and GC-B act 2.
`CCC(C)n1c(-c2cccc(S(=O)(=O)N3CCOCC3)c2)n[nH]c1=S` (stereo not drawn) gave APOBEC3G inh 26, NPR1 activator 0, GC-B act 1, FAS-TE inh -4 and APOBEC3A inh -4.
For Cc1ccc(S(=O)(=O)N2[C@@H](c3ccc(C(C)(C)C)cc3)C(C(=O)O)=CC[C@H]2c2cccc(Cl)c2)cc1 the results were APOBEC3G inh -6, NPR1 activator -6, GC-B act 1, FAS-TE inh 28 and APOBEC3A inh -4.
Screening COc1ccc2c(c1)[C@H]1[C@H](CO2)[C@H](c2ccccc2)[C@]2(C)C(=O)Nc3ccc(F)cc3C(=O)N12 returned APOBEC3G inh 5, NPR1 activator -6, GC-B act -7, FAS-TE inh 40 and APOBEC3A inh 1.
C[C@@H]1C[C@H](O)CCCCCC(=O)Cc2cc(O)cc(O)c2C(=O)O1 was read as NPR1 activator 6 and GC-B act 11.
COc1ccc(-n2c(SCC(=O)Nc3cc(C)on3)nc3ccc(O)cc3c2=O)cc1OC was read as APOBEC3G inh 0, NPR1 activator 58*, GC-B act -2, FAS-TE inh -4 and APOBEC3A inh 3.
Screening C#CCN(Cc1cccc(F)c1)C(=O)c1nnc2c3cc(F)ccc3n(S(=O)(=O)c3ccc(OC)cc3)c2n1 returned NPR1 activator 8 and GC-B act 13.
Screening CCCc1nn(C)c2c(=O)[nH]c(-c3cc(S(=O)(=O)N4CCN(C)CC4)ccc3OCC)nc12 returned APOBEC3G inh -2, NPR1 activator 52*, GC-B act 58*, FAS-TE inh -3 and APOBEC3A inh 0.
COc1ccc(/C=N/Nc2ccc(C(=O)O)cc2)cc1Br was read as APOBEC3G inh -4, NPR1 activator 0, GC-B act -8, FAS-TE inh 0 and APOBEC3A inh -3.
Screening CC(=O)N=c1c(C#N)cc2c(=O)n3ccccc3nc2n1Cc1ccccc1 returned APOBEC3G inh -4, NPR1 activator 1, GC-B act -1, FAS-TE inh 54* and APOBEC3A inh 5.
For C[C@@H]1NS(=O)(=O)c2ccc(F)cc2O[C@@H]1c1ccccc1 the results were NPR1 activator 0 and GC-B act 8.
Cc1nc(N2CCCCC2)c2c(-c3cccs3)csc2n1 was read as APOBEC3G inh 3, NPR1 activator 4, GC-B act 2, FAS-TE inh 19 and APOBEC3A inh -6.
`Oc1ccc(C2N=C(c3ccccc3)NC(c3ccccc3)=N2)cc1` gave APOBEC3G inh -2, NPR1 activator 27, GC-B act 34*, FAS-TE inh 8 and APOBEC3A inh 2.
For CCOc1cc(N2CCOCC2)c(OCC)cc1NC(=O)COC(=O)c1ccc([N+](=O)[O-])o1 the results were APOBEC3G inh 0, NPR1 activator 37, GC-B act 37*, FAS-TE inh 1 and APOBEC3A inh 3.
Screening COC(=O)Cc1nnn2c1[C@@H](C)[C@@H](c1ccccc1Br)OC[C@H](C)C2 returned NPR1 activator -2 and GC-B act -3.
For N#CCCN1CCN(C(=S)c2ccc(-c3ccc(Cl)c(Cl)c3)o2)CC1 the results were APOBEC3G inh -4, NPR1 activator 29, GC-B act 61*, FAS-TE inh -4 and APOBEC3A inh -4.
COc1cccc(N(C)C(=O)[C@@H](C)[C@@H](O)c2ccc(Cl)cc2)c1 was read as NPR1 activator -9 and GC-B act -5.
`Fc1ccc(N=c2ssnc2Cl)c(F)c1` gave APOBEC3G inh 74*, NPR1 activator 3, GC-B act 8, FAS-TE inh -1 and APOBEC3A inh -1.
Screening O=C(NC1CCCCN(Cc2cccc(Cl)c2)C1=O)c1ccc(F)c(F)c1 (stereo not drawn) returned NPR1 activator 1 and GC-B act 1.
Screening COc1ccccc1-n1c(SCC(=O)Nc2cc(C)on2)nc2c([nH]c3ccccc32)c1=O returned APOBEC3G inh -9, NPR1 activator 71*, GC-B act 0, FAS-TE inh 13 and APOBEC3A inh -3.
For O=C(CN1CCN(c2ncc(C(F)(F)F)cc2Cl)CC1)N1CCN(c2ncc(C(F)(F)F)cc2Cl)CC1 the results were APOBEC3G inh -7, NPR1 activator -2, GC-B act 0, FAS-TE inh 18 and APOBEC3A inh -1.
Screening CC(=O)c1c(C)n(-c2cccc(Cl)c2)c2ccc(O)cc12 returned APOBEC3G inh -5, NPR1 activator 66*, GC-B act 11, FAS-TE inh 4 and APOBEC3A inh -3.
`Cc1cc(S(=O)(=O)c2ccc([N+](=O)[O-])cn2)ccc1Br` gave APOBEC3G inh -5, NPR1 activator 20, GC-B act 37*, FAS-TE inh 38 and APOBEC3A inh -3.
